Source: PubChem BioAssay (Johns Hopkins Ion Channel Center)
KCNQ2 pot: potentiators of rat KCNQ2 potassium channel. Potassium voltage-gated channel subfamily KQT member 2 (Rattus norvegicus), O88943. CHO-K1 KCNQ2, FluxOR thallium flux fluorescence; active compounds read high. B-score at 10 µM. actives 0.54% (n = 310,000). AID 2239, 2010;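 active = fluorescence ratio B-score at least 3 SD of library B-scores, with initial fluorescence B-score within 3 of them, cut at about 5.3 in these data; same plate scores as AID 2156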;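 note: B-score of peak minus minimum over baseline fluorescence ratio after K+ and Tl+ stimulus; positive B-score means potentiation of KCNQ2 with more thallium influx and brighter signal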
KCNQ2 block: rat KCNQ2 potassium channel inhibitors, primary screen, cell-based, CHO-K1, FluxOR thallium flux, B-score; actives 1.1% (n = 310,000); B-score at 10 µM; Potassium voltage-gated channel subfamily KQT member 2 (Rattus norvegicus), O88943; 20 min; active compounds read low;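 active = fluorescence ratio B-score at most minus 3 library SDs, with starting brightness B-score within 2 library SDs, cut at about -5.5 in these data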
KCNQ2 inh conf: rat KCNQ2 potassium channel inhibitors, confirmation, cell-based, thallium flux; shares compounds with KCNQ2 block; KCNQ2-expressing cells, inhibition; active compounds read low; activity change, negative = inhibition, % at 10 µM; actives 57% (n = 1,000);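 note: 0% = vehicle wells and values are ratio percent relative to vehicle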
KCNQ1 spec: human KCNQ1 channel inhibition, counter-screen for KCNQ2 inhibitor project, cell-based, FluxOR thallium flux. KCNQ1-expressing cells, FluxOR thallium flux fluorescence; active compounds read low. AID 493026, 2011. activity change, negative = inhibition, % at 10 µM. actives 15% (n = 1,000). shares compounds with KCNQ2 block;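 active = activity change at least 3 SD of negative controls below their mean in both duplicate wells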;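 note: CHO cells stably transfected with KCNQ1 and depolarized by potassium stimulus; peak minus minimum fluorescence over baseline after thallium addition; 0% = vehicle negative control and -100% = blank without thallium stimulus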
Target sequence (P51787 whole entry, looked up): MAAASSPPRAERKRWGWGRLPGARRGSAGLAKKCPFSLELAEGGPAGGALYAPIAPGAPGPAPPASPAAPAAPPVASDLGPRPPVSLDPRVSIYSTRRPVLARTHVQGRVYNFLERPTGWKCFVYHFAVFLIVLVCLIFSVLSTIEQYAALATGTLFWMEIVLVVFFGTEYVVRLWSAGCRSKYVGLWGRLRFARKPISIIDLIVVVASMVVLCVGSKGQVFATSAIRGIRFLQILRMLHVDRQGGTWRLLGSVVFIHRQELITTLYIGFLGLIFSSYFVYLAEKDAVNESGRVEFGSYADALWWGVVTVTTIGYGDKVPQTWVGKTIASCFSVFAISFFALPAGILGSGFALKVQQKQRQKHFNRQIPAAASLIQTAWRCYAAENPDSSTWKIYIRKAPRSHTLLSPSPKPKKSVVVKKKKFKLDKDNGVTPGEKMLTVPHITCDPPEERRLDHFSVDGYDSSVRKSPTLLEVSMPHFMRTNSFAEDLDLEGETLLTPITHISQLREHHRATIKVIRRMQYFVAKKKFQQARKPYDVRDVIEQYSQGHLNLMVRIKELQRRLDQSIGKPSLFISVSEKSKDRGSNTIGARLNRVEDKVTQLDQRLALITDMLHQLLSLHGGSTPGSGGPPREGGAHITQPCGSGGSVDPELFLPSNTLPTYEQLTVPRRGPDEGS
CHO parental ctr: thallium flux change in parental CHO cells, counter-screen for KCNQ2 inhibitor project. actives 14% (n = 1,000). active compounds read low. shares compounds with KCNQ2 block. activity change, % at 10 µM;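 note: 0% = vehicle negative controls with stimulus buffer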
KCNQ2 inh confirm: rat KCNQ2 channel inhibitors, confirmation, cell-based, automated patch clamp, single concentration. AID 588531, 2011. KCNQ2-expressing cells, automated patch clamp current. actives 49% (n = 550). calls only at 10 µM. shares compounds with KCNQ2 block
* = called active by the depositor; i = inactive; . = no result given; + = active, no number. The list is not random: actives were taken first. Their share in the collection is about 1.6%. Unless noted, the rule behind the calls is not given here.

SMILES	KCNQ2 pot	KCNQ2 block	KCNQ2 inh conf	KCNQ1 spec	CHO parental ctr	others
COc1ccc(-c2cc(C(F)(F)F)n3ncc(C(=O)N4CCc5ccccc5C4)c3n2)cc1	-6.8	-6.8*	i	i	i
O=C(CCc1nc2ccccc2[nH]1)Nc1ccc(F)cc1	.	i	.	.	.
Cc1ccc(-c2nc(-c3nccc4ccccc34)oc2-c2ccccc2)cc1	-9.2	-9.2*	-28%*	i	i	KCNQ2 inh confirm=i
O=C(Nc1cccc(C(F)(F)F)c1)c1ccc2nc(-c3ccco3)c(-c3ccco3)nc2c1	-8.5	-8.5*	-30%*	i	i	KCNQ2 inh confirm=+
C/C(=N\Nc1nc(N2CCCCCC2)nc(N2CCCCCC2)n1)c1ccccc1	-9.2	-9.2*	-28%*	i	i	KCNQ2 inh confirm=+
COC(=O)c1c(NC(NC(C)=O)C(Cl)(Cl)Cl)sc2c1CCCC2 (configuration not stated)	.	i	.	.	.
CCOc1ccccc1C(=O)NCC(=O)N(C)Cc1cccnc1	0.12	i	.	.	.
Cn1c(=O)cc(SCC(=O)NCCCN2CCN(c3ccc(F)cc3)CC2)c2ccccc21	.	i	.	.	.
COc1ccc(CNC(=O)CN2C(=O)C(C)N(c3ccc(C)cc3)C2=O)cc1 (configuration not stated)	.	i	.	.	.
O=c1cc(-c2cccs2)oc2ccc(Cl)cc12	1.2	i	.	.	.
O=C(Cn1ncc2c3ccccc3n(Cc3ccccc3)c2c1=O)NC1CCCC1	.	i	.	.	.
Cc1ccc(S(=O)(=O)c2nnn3c2nc(N2CCOCC2)c2ccccc23)cc1C	0.78	i	.	.	.
CC1=NN(c2ccccc2)C(=O)/C1=C\c1sccc1C	1.7	i	.	.	.
CCOc1ccc(NC(=O)CSc2nc3[nH]ncc3c(=O)[nH]2)cc1	.	i	.	.	.
CC(=O)N1c2ccccc2C(C)(c2ccccc2)CC1(C)C (configuration not stated)	.	i	.	.	.
CCc1c(C)sc2nc3c(C(=O)N4CCOCC4)cc(C(=O)c4cc(F)ccc4O)cn3c(=O)c12	-8.5	-8.5*	-24%*	i	i	KCNQ2 inh confirm=+
COc1cc(C(=O)NCC(c2ccco2)N2CCc3ccccc32)cc(OC)c1OC (configuration not stated)	.	i	.	.	.
CC(=O)c1cc(Cl)ccc1OC(=O)c1ccco1	1.5	i	.	.	.
Cc1ccc(C(=O)O)cc1N1C(=O)c2cccc3c([N+](=O)[O-])ccc(c23)C1=O	.	i	.	.	.
CCC1=C(OC(=O)N(CC)CC)N2C(=O)OC(=NCC3CC3)[C@]2(Cc2ccccc2)[C@H]2C1=CC[C@H]1C(=O)N(CC(=O)OC)C(=O)[C@H]12	0.41	i	.	.	.
Cc1ccc(NC(=O)COc2cccc(C)c2C)cc1S(=O)(=O)N1CCCCCC1	-8.8	-8.8*	-36%*	-32%*	-24%*	KCNQ2 inh confirm=i
Cc1ccc(/C=C2/C(=O)N=C(N)N2C)s1	.	i	.	.	.
CCc1sc(C(=O)Nc2ccccc2N2CCOCC2)cc1C	-7.3	-7.3*	-18%*	i	i
COc1ccccc1N1CCN(C2CCCN(C(=O)c3ccnc4ccc(C)cc34)C2)CC1 (configuration not stated)	.	i	.	.	.
Clc1ccc(COn2c(-c3ccccc3)nc3ccccc32)cc1	-14	-14*	i	i	i
SMILES	KCNQ2 pot	KCNQ2 block	KCNQ2 inh conf	KCNQ1 spec	CHO parental ctr	others
Cc1ccc2nc(-c3ccccc3)cc(C(=O)N(C)CC(=O)Nc3ccccc3Br)c2c1	-8.1	-8.1*	i	i	i
Cn1cc(S(=O)(=O)N2CCN(c3cccc(C(F)(F)F)c3)CC2)c(=O)n(C)c1=O	.	i	.	.	.
COc1ccc(CN(CC2CCC(C(=O)O)CC2)C(=S)Nc2ccc(C)c(Cl)c2)cc1 (configuration not stated)	.	i	.	.	.
Cc1ccc(S(=O)(=O)NCCC(=O)N2CCCCCC2)cc1	0.07	i	.	.	.
Nc1nc(C2CCOCC2)cs1	.	i	.	.	.
Oc1oc(-c2ccccc2)nc1C=Nc1cccc2ccccc12	-8.7	-8.7*	i	i	i
COc1cccc(/C(C)=N/NS(=O)(=O)c2ccc(Cl)cc2)c1	1	i	.	.	.
CCOC(=O)c1cccc(OCC(O)CNCCOc2ccccc2F)c1 (configuration not stated)	0.64	i	.	.	.
CCCCCCCCCCCCCCCC(O)C(N)CO (configuration not stated)	-10	-10*	i	i	i
COC(=O)c1c(-c2c(Cl)cccc2Cl)noc1NC(=O)NN1CCOCC1	.	i	.	.	.
CSCCC(NC(=O)c1ccccc1Br)C(=O)N1CCC(C)CC1 (configuration not stated)	-12	-12*	-36%*	-39%*	-30%*	KCNQ2 inh confirm=+
O=C(c1ccco1)c1nnn(Cc2ccccc2)c1-c1ccccc1	.	i	.	.	.
Cc1ccc2c(C)c(C(=O)N3CCN(Cc4ccc5c(c4)OCO5)CC3)oc2c1C	-6.9	-6.9*	i	i	i
C/C(=N\NC(=O)C1CC1(C)c1ccccc1)c1ccco1 (configuration not stated)	.	i	.	.	.
COc1ccc(C(=O)CC(Nc2ccc([N+](=O)[O-])cc2)c2ccc(Cl)cc2)cc1 (configuration not stated)	-8.1	-8.1*	i	i	i
COc1cc(/C=C/C(=O)N(Cc2ccccc2)c2ccccn2)cc(OC)c1OC	-7.9	-7.9*	-29%*	i	i	KCNQ2 inh confirm=+
COc1ccc(Cl)cc1S(=O)(=O)N(C)CC(=O)NCCCn1ccnc1	0.73	i	.	.	.
COc1cc(C(C2=C(O)CC(C)(C)CC2=O)C2C(=O)CC(C)(C)CC2=O)cc(OC)c1OC (configuration not stated)	.	i	.	.	.
CC(NC(=O)/C(C#N)=C/c1ccc(Cl)c([N+](=O)[O-])c1)c1ccccc1 (configuration not stated)	-11	-11*	-26%*	i	i	KCNQ2 inh confirm=i
CNS(=O)(=O)c1cc(C(=O)OCC(=O)NC2CCCc3ccccc32)ccc1Cl (configuration not stated)	.	i	.	.	.
Cc1ccc(NC(=O)NCC2CCN(Cc3cccc(Cl)c3)CC2)cc1Cl	4.1	i	.	.	.
CCOC(=O)Cn1c2ccc(OC)cc2c2nc3ccccc3nc21	.	i	.	.	.
CC1C/C(=C\c2ccccc2[N+](=O)[O-])c2nc3ccccc3c(C(=O)O)c2C1 (configuration not stated)	-5.8	-5.8*	.	.	.
O=[N+]([O-])c1ccccc1Oc1cnc2ccccc2n1	1.1	i	.	.	.
CC(C)Cn1c(N)c(C(=O)COC(=O)c2ccc(F)cc2)c(=O)n(C)c1=O	0.09	i	.	.	.
COCCn1c(SCC(=O)Nc2ccccc2OC)nc2ccccc21	.	i	.	.	.
O=C(COc1ccc2ccccc2c1)N1c2ccccc2Sc2ccccc21	-8.9	-8.9*	-28%*	i	i	KCNQ2 inh confirm=i
Cc1ccc(CNC(=O)c2ccc3c(=O)[nH]c4c(C(=O)NCC5CCCO5)sc(=S)n4c3c2)cc1 (configuration not stated)	.	i	.	.	.
CCCCCNC(=O)c1cccc(S(=O)(=O)N2CC3(C)CC2CC(C)(C)C3)c1 (configuration not stated)	2.2	i	.	.	.
O=C(CSC1=NCCN1)Nc1ccccc1[N+](=O)[O-]	.	i	.	.	.
